# Bim-Bcl-W: disrupts Bim peptide binding to human Bcl-W. bead-based flow cytometry. inhibition, % at 10 µM. 190,000 tested, 0.02% active. AID 952;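 also: higher means less fluorescent Bim peptide bound to Bcl-W beads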
# Target sequence (Q92843 whole entry, looked up): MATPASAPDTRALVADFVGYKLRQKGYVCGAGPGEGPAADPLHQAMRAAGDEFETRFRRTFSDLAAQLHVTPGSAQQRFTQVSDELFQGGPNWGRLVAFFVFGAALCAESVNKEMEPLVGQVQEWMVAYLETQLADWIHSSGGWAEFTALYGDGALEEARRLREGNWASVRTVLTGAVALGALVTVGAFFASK
# Bcl-2 Bim block: human Bim-Bcl-2 interaction inhibition; inhibition, % at 10 µM; Bead-based flow cytometry, Bim peptide-Bcl-2 binding; 190,000 tested, 0.06% active; in the data active = inhibition above about 40%
# Bim-Bcl-B: human Bim-Bcl-B interaction inhibition; bead-based flow cytometry, Bim peptide-Bcl-B binding; inhibition, % at 10 µM; 190,000 tested, 0.073% active; AID 951
# Target sequence (Q9HD36 whole entry, looked up): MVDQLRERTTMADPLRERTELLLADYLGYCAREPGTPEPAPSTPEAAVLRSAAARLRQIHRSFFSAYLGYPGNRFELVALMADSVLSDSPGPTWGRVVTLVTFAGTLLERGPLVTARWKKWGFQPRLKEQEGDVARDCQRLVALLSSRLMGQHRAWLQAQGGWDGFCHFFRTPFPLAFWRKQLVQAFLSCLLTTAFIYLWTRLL
# Bim-Bfl-1: human Bim-Bfl-1 interaction inhibition; Q16548; Bead-based flow cytometry, Bim-Bfl-1 binding inhibition; inhibition, % at 10 µM; 190,000 tested, 0.12% active
# Bcl-XL Bim block: human Bim-Bcl-XL interaction inhibition. 190,000 tested, 0.04% active. inhibition, % at 10 µM. Q07817. Bim peptide-Bcl-XL binding, bead flow cytometry, fluorescence
# Hits are given with their value; – = inactive; · = no result shown. Rows were chosen to be rich in hits. Some 0.19% of all compounds tested hit in one or more screens of this group. Rule as the data show it, unless noted: active = inhibition above about 40%.
SMILES,Bim-Bcl-W,Bcl-2 Bim block,Bim-Bcl-B,Bim-Bfl-1,Bcl-XL Bim block
CC(=O)N1c2c(cc(Br)cc2S(=O)(=O)N2CCN(C(=O)c3ccco3)CC2)CC1C (stereo not given),–,–,–,–,–
CNCc1ccccc1Sc1ccc(O)c(O)c1,–,–,–,46,–
CCOC(=O)c1ccc(S(=O)(=O)Nc2cc(C(=O)O)ccc2Cl)cc1,–,–,–,–,–
CN(CC(=O)O/N=C(\N)c1ccc([N+](=O)[O-])cc1)S(=O)(=O)c1ccccc1,–,–,72,–,–
COCCN=c1scc(-c2ccco2)n1/N=C/c1ccc(O)c(O)c1O,–,–,–,41,–
C1=CC2c3ccccc3NC(c3ccncc3)C2C1 (stereo not given),–,–,–,55,–
Cc1sc(NC(=O)CN(Cc2ccc(F)cc2)C(=O)C(C)(C)C)c(C(N)=O)c1C,–,–,–,–,–
O=C1c2ccccc2-c2onc3c(Oc4ccccc4)cc(O)c1c23,–,–,–,43,–
Cc1c(N2C(=O)c3ccc4c5c(ccc(c35)C2=O)CC4)c(=O)n(-c2ccccc2)n1C,–,–,58,–,–
COc1ccc(/C=N/NC(=O)c2cccc(NC(=O)c3ccccc3Cl)c2)cc1OC,–,–,–,–,–
Cc1cnc(NC(=O)c2cc3ccccc3o2)s1,–,–,–,–,–
CCN(CC)c1ccc(Nc2nc(N3CCOCC3)c3ccccc3n2)cc1,–,–,–,54,–
Cc1cccc(N2C(S)=C(C#N)C(=O)NC2c2cccs2)c1 (stereo not given),–,–,–,42,–
Cc1cc(C)c(NC(=O)CSc2nc3c(c(=O)n2C)SC(C)C3)c(C)c1 (stereo not given),–,–,–,–,–
O=[N+]([O-])c1ccc2ccn(C3OCC(O)C(O)C3O)c2c1 (stereo not given),–,–,–,–,–
COc1ccc(CCNC(=O)c2cc(-c3ccccn3)nc3c(Cl)cccc23)cc1OC,–,41,53,–,56
COC(=O)Cc1cc(=O)[nH]c(Nc2nc3ccccc3o2)n1,–,–,–,64,–
CCC(=O)NC(Nc1nc(C)cs1)(C(=O)OC)C(F)(F)F (stereo not given),–,–,–,–,–
CC(C)(C)C1=CC(=Nc2ccccc2N)C=C(C(C)(C)C)C1=O,–,–,–,–,–
Cc1cccn2c(=O)c3cc(C(N)=S)c(=N)n(CCCN4CCOCC4)c3nc12,–,–,48,50,–
COc1ccccc1C(=O)NCCN1CCN(C(=O)c2ccccc2OC)CC1,–,–,–,–,–
COCCN=c1scc(-c2ccccc2)n1/N=C/c1c[nH]c2ccccc12,–,–,–,–,–
O=C(N/N=C/c1ccncc1)c1cccc(NC(=O)c2ccccc2Cl)c1,–,–,–,–,43
Cc1noc(C)c1COC(=O)c1cccnc1Cl,–,–,–,–,–
CC(C)CC(=O)N1CC(C)N(C(=O)CC(C)C)CC1C (stereo not given),–,–,–,–,–
SMILES,Bim-Bcl-W,Bcl-2 Bim block,Bim-Bcl-B,Bim-Bfl-1,Bcl-XL Bim block
N#CC1=C(S)N(c2ccc(F)cc2)C(c2cccs2)NC1=O (stereo not given),–,–,–,–,–
COC(=O)c1c(C(=O)OC)c2cccc3cc(-c4ccccc4)c4ccc1c4n32,–,–,–,44,–
CCN=c1scc(C)n1/N=C/c1ccc(O)c(O)c1O,–,–,–,51,–
CCN(CC)c1ccc(NC2=C(Cl)C(=O)c3ccccc3C2=O)cc1,–,–,–,70,–
CN(C)/C=C1\NC(=S)N(c2ccccc2)C1=O,–,–,–,–,–
CS(=O)(=O)N(CC(=O)N1CCN(c2ccccc2F)CC1)c1cccc(C(F)(F)F)c1,–,–,–,–,–
COc1cc(CNc2ccc(N3CCCC3)cc2)cc(Cl)c1OC,–,–,–,48,–
CCOC(=O)NC(O)C(=O)c1ccc(F)cc1 (stereo not given),–,–,–,–,–
O=C(CNC(=O)c1ccc(S(=O)(=O)N2CCCC2)cc1)N/N=C/c1ccc(Cl)cc1,–,–,–,–,–
Cc1ccc(Sc2c(C#N)c(-c3ccccc3)nn2C)cc1,–,78,68,47,–
COc1ccc(C)cc1NC(=O)CCCN1C(=S)NC(C)(C)CC1C (stereo not given),–,–,–,–,–
COC(=O)c1cc(OC)c(OC)cc1NC(=O)Nc1cccc(C(C)=O)c1,–,85,77,62,–
Cc1cc(-c2csc(N)n2)c(C)n1C,–,–,70,–,–
Nc1c(C(=O)NCc2ccco2)sc2nc3c(cc12)C(=O)CCC3,42,–,–,48,–
COc1ccc(Cl)cc1-n1c(C)cc(C=O)c1C,–,86,84,62,–
CC(=O)N1CCN(C(=O)c2ccc(-n3c(C)ccc3C)cc2)CC1,–,–,41,–,–
CCOC(=O)N1CCN(c2c(NCCc3ccccc3)c(=O)c2=O)CC1,–,–,–,–,–
COC(=O)Cc1ccc(NC(=S)N2CCN(c3cccc(O)c3)CC2)cc1,–,–,50,–,–
CCN(CC)S(=O)(=O)c1ccc(S(=O)(=O)N(CC(=O)Nc2ccccc2)Cc2ccco2)cc1,–,–,–,–,–
CCN1/C(=C/c2ccc3cc(C)ccc3[n+]2CC)Sc2ccccc21,–,–,–,–,–
Cc1cc(NC(=O)CCCC(=O)NCc2ccccc2)no1,–,51,43,–,–
Cc1nc2ncccn2c1-c1csc(Nc2ccc(O)cc2)n1,–,–,–,–,62
Cc1c([N+](=O)[O-])nnn1-c1cc(Cl)cc(Cl)c1,–,–,–,–,–
Cc1ccc(NC(=O)CSc2nc3ccccc3c(=O)n2CCCN2CCCCC2)cc1Cl,–,62,71,–,–
O=C(CN1N=C(c2ccccc2)CCC1=O)NCc1ccco1,–,–,–,–,–
O=C(CSc1ccc2nnc(-c3ccccn3)n2n1)Nc1nccs1,–,–,–,–,40
CC(C)(C)C1=CC(=O)C(=O)C(C(C)(C)C)=C1,–,–,–,56,–
O=C(Nc1nnc(C2CC2)s1)C1Cc2ccccc2CN1S(=O)(=O)c1ccccc1F (stereo not given),–,77,·,·,–
O=C(Nc1nccs1)C1Cc2ccccc2CN1S(=O)(=O)c1ccc(F)cc1 (stereo not given),–,–,–,–,–

# Source: PubChem
